Rows were chosen to be rich in hits. Some 4.1% of all compounds tested hit in one or more screens of this group.
MIN6 prolif: induces beta-cell replication in MIN6 cells; MIN6 cells proliferation, ATPlite luminescence, 48 h; cells starved in 0.2% serum; 100% = growth in 10% serum; hit rate 0.29% among 330,000; AID 2380; proliferation, % at 10 µM;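 active = compounds whose signal lies at least 3.5 SD above the mean of all wells on their plate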;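 also: 0% = DMSO-treated cells in low-serum medium and 100% = 10% serum control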
GRIN3A LBD mod: modulators (binders) of human NR3A ligand-binding domain; NR3A LBD differential scanning fluorimetry, Tm shift; 0% = protein alone, 100% = glycine-bound protein; Tm shift relative to glycine control, % at 25 µM; hit rate 2.5% among 340,000;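 active = melting temperature shift of at least 10% of the positive control shift, at one fixed dose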
pCIP destab: p/CIP protein destabilization. AID 1984. decrease of EGFP signal, % at 10 µM. F442A p/CIP-EGFP cells, EGFP fluorescence, 16 h. hit rate 0.01% among 290,000;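 active = EGFP signal decrease of at least 30% at 10 µM or well 3 SD below plate mean, unless failing retest; inactive = the rest, including hits failing retest or dose response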
FAS-TE inh: inhibitors of human fatty acid synthase thioesterase domain; P49327; recombinant FAS-TE, OMFH fluorogenic substrate, fluorescence endpoint; inhibition, % at 15 µM; hit rate 0.67% among 360,000; AID 602261;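 active = compounds whose normalised, plate-corrected inhibition of enzyme fluorescence in the single-dose primary screen is 50% or more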;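 also: 0% = DMSO with enzyme and 100% = substrate without enzyme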
Target sequence (P49327 whole entry, looked up, the tested form may be a part): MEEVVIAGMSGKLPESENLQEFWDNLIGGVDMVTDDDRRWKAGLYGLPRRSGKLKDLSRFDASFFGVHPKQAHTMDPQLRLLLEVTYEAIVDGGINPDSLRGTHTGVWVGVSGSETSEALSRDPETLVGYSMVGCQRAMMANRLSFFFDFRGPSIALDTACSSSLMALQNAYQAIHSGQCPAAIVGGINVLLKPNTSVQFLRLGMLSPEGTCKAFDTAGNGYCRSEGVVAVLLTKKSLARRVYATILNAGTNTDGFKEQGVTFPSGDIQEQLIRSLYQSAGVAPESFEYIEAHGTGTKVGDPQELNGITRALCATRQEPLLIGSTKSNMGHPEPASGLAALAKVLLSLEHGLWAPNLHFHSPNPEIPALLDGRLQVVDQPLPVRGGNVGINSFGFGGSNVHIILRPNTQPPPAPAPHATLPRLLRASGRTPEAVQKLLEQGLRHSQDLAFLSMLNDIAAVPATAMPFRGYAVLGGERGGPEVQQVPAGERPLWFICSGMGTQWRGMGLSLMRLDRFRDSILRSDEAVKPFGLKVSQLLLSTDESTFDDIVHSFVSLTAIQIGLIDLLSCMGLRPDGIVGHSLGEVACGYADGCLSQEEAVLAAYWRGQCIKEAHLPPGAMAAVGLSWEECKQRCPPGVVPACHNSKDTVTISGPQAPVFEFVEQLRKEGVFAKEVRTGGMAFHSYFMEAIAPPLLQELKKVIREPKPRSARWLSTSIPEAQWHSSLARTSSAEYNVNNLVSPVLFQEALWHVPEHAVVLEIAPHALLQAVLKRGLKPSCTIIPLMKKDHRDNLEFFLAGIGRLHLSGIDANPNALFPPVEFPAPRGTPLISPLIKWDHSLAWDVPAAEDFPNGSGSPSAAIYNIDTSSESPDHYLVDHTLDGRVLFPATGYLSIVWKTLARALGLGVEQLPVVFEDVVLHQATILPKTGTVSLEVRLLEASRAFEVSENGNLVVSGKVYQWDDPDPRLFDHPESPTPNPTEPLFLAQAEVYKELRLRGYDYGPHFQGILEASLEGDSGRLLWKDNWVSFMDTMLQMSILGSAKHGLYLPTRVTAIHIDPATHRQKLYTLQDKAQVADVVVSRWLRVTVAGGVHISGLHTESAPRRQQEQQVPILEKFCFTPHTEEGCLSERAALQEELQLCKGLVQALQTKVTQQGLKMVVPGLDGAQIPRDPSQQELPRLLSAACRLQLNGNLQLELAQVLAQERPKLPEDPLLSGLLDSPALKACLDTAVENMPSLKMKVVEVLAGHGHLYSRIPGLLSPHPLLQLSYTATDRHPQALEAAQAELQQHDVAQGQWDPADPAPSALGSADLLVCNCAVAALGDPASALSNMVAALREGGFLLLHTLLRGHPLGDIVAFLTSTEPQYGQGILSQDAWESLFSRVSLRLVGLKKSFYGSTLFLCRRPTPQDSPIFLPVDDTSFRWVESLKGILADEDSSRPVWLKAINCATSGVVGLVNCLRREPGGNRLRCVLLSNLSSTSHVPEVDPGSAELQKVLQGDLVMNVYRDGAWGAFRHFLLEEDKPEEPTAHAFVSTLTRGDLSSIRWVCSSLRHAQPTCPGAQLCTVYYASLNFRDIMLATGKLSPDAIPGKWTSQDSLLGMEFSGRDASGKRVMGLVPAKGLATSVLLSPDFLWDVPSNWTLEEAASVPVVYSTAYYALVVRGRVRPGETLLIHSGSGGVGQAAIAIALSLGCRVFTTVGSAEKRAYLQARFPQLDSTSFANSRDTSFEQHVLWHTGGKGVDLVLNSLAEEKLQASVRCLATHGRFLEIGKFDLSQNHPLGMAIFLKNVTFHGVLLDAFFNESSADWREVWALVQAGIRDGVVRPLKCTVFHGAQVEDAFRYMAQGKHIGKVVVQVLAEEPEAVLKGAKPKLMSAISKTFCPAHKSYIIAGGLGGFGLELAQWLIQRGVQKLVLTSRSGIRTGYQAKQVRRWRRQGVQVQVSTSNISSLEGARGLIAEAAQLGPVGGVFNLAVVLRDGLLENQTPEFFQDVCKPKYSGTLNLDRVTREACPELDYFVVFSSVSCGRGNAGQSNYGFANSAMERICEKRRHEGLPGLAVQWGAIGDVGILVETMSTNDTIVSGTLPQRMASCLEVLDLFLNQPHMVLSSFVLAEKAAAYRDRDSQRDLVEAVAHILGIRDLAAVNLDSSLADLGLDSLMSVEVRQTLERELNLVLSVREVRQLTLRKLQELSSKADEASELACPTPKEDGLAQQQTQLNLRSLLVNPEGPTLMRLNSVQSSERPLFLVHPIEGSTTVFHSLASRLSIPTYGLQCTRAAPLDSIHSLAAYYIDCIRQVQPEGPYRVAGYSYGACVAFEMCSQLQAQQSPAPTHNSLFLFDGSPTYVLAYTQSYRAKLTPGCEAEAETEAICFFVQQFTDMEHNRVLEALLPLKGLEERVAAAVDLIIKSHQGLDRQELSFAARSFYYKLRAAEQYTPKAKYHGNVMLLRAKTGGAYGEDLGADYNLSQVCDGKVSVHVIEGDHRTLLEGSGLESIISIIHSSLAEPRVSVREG
MPTP block: inhibitors of mitochondrial permeability transition pore. isolated mouse mitochondria, Ca2+ swelling absorbance, 30 min. inhibition, % at 10 µM. hit rate 1.4% among 360,000. AID 602449;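 active = inhibition of 50% or more, scaled per plate between neutral and stimulator controls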;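 also: 0% = DMSO wells given calcium and 100% = 1 mM EGTA wells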
An asterisk follows results filed as active; . = not tested or not shown.

SMILES	MIN6 prolif	GRIN3A LBD mod	pCIP destab	FAS-TE inh	MPTP block
Cc1ccc(S(=O)(=O)n2cccc2/C=C/[N+](=O)[O-])cc1	.	.	.	-5.3	0.0
O=C(Nc1ccccc1C(=O)N/N=C/c1ccc(O)cc1)c1ccccc1	-3.2	6.8	-7.0	5.1	-1.5
Cc1cc(O)c(-c2cc(C(=O)NCCc3ccc(S(N)(=O)=O)cc3)[nH]n2)cc1C	-1.0	21.8*	-7.1	1.6	3.6
CC(C)Sc1nc(-c2cccs2)nc2c1c(=O)n(C)c(=O)n2C	.	.	-2.4	.	.
N/C(=N\OC(=O)C12CC3CC(CC(C3)C1)C2)c1ccccn1	-2.3	-2.5	-3.5	2.3	1.0
COc1ccc(Cl)cc1C(=O)O/N=C(\N)c1ccncc1	-3.1	11.0*	-0.9	-6.8	1.9
COc1ccccc1Cc1c(-c2ccco2)nc2cc(C)c(Br)c(C)n12	.	.	.	3.8	-1.2
O=C(NCc1ccccc1)C(c1cc2ccccc2o1)n1c(=O)c(-c2ccco2)nc2ccccc21 (stereo unspecified)	.	.	.	.	0.3
CCn1c(SCC(N)=O)nnc1-c1ccc(OC)c(OC)c1	2.4	12.7*	-8.3	-5.8	-0.7
O=C(Nc1ccc2oc(=O)ccc2c1)c1ccc(-c2cccc(Cl)c2)o1	-4.7	28.6*	-10.2	9.5	13.5
O=C(O)c1ccccc1C(=O)Nc1ccc(S(=O)(=O)Nc2ccc(F)cc2)cc1	-0.1	10.0*	1.9	-5.6	-0.1
CCCCCCCCCCCCCCCC[N+](C)(C)CCN(Cc1ccc(OC)cc1)c1ncccn1	-8.3	23.5*	.	-127.5	11.2
COc1ccc(C(C(=O)NC(C)(C)C)N(Cc2ccco2)C(=O)CCC(=O)Nc2ccccn2)cc1 (stereo unspecified)	0.0	0.6	0.0	-2.9	1.8
COc1ccc(CCNC(=O)Cc2ccc([N+](=O)[O-])cc2)cc1OC	-1.5	-2.3	1.7	-2.2	0.4
O=C(Nc1ccccc1N1CCOCC1)c1ccc([N+](=O)[O-])o1	-6.0	18.6*	-22.2	7.6	1.6
Cc1ccc2c(C)c(C(=O)Nc3ccc(S(=O)(=O)Nc4onc(C)c4C)cc3)oc2c1	-5.7	-0.8	-17.5	-0.2	0.0
CCCc1cc(CCC)n2nc(N)nc2n1	.	.	.	-8.0	-0.3
Cn1c(=O)c2c(nc(OC3CCCCCC3)n2C)n(C)c1=O	.	-1.4	.	-2.5	-1.9
Cc1ccc(NC(=O)COc2nsnc2N2CCOCC2)cc1Cl	-2.3	-8.1	-1.1	9.2	-1.3
O=C(CN1C(=O)/C(=C2\SC(=S)N(CCS(=O)(=O)O)C2=O)c2ccccc21)Nc1cccc(Br)c1	.	11.9*	-2.7	13.6	1.7
CCC1=NN(C(=O)c2ccc(C)cc2)C(O)(c2ccc(Br)cc2)C1 (stereo unspecified)	0.0	5.6	5.2	17.3	6.8
CCC1CCc2c(sc(NC(=O)C3c4ccccc4Oc4ccccc43)c2C(N)=O)C1 (stereo unspecified)	0.3	16.8*	-5.0	23.8	18.2
COc1ccc(NC(=O)COC(=O)CC2Sc3ccccc3NC2=O)cc1 (stereo unspecified)	-0.9	4.4	.	3.2	-0.6
COc1ccccc1C/C(N)=N/OC(=O)COc1cccc(C)c1	0.1	12.7*	-2.1	2.1	-1.4
CN(C)C(=O)c1ccc(SC(=S)NCc2ccccc2)cc1	.	.	.	45.7	-1.0
SMILES	MIN6 prolif	GRIN3A LBD mod	pCIP destab	FAS-TE inh	MPTP block
O=C1CN(S(=O)(=O)c2ccc(F)cc2)c2ccccc2N1	-0.7	1.7	-6.2	-0.3	0.2
N#Cc1cccc(NC(=O)NCCc2c[nH]c3ccccc23)c1	-2.8	10.7*	4.0	8.3	0.4
CCc1nc2ccc(C(=O)NCc3ccccc3OC)cn2c1N(C)Cc1ccc(OC)cc1	.	.	.	14.4	-0.2
COc1ccc(C(=O)/C=C/c2ccc(O)cc2)c(O)c1C/C=C(\C)CCC=C(C)C	-6.3	30.1*	.	27.7	5.5
COc1cc2c(=O)n(Cc3ccco3)c(=O)n(CC(=O)c3ccc(Br)cc3)c2cc1OC	-3.1	13.6*	-6.9	20.9	1.4
Cc1ccc(SCC(=O)Nc2ccc(C(=O)Nc3ccc(O)cc3)cc2)cc1	-1.1	18.9*	1.4	-9.2	-2.7
O=C(Nc1cccc(F)c1)c1ccc(-c2cccnc2)c2ccoc12	.	.	.	10.8	1.1
O=C(NNC(=S)Nc1ccc(Br)cc1)c1ccc(N2CCOCC2)c([N+](=O)[O-])c1	0.0	19.0*	-8.7	3.1	30.0
CCCCn1c(=NC(=O)c2cccnc2)c(C(=O)OCC)cc2c(=O)n3ccccc3nc21	.	-3.2	-11.1	31.4	1.8
CC(C)n1c(O)c(/C=C2\C=Nc3ccccc32)sc1=Nc1ccccc1	-4.3	24.8*	0.8	12.9	41.8
O=C(COC(=O)CCc1c[nH]c2ccccc12)NCc1ccc(Cl)cc1	0.0	-5.3	1.1	5.9	0.1
O=C(Nc1cccc(C(=O)O)c1)/C(=C/c1ccc([N+](=O)[O-])cc1)NC(=O)c1ccccc1	0.0	1.6	-7.5	22.9	0.2
O=S(=O)(NCc1c(Cl)cccc1Oc1ccccc1)c1ccc(F)cc1	-3.1	-13.3	-8.2	44.5	12.5
O=C(NC1CCCC1)C(c1ccccc1)n1c(-c2ccc3c(c2)CCO3)nc2ccccc21 (stereo unspecified)	.	.	.	.	-1.7
O=C(NCC[C@@H]1CC[C@@H](NC(=O)c2cnccn2)[C@@H](CO)O1)c1ccc2c(c1)OCO2	.	.	.	.	0.8
CC(O)(c1ccccc1)c1nc(-c2ccc3c(c2)OCO3)cs1 (stereo unspecified)	.	.	.	16.4	-1.6
O=C(Nc1cnccn1)Nc1ccccc1F	3.0	1.5	2.7	-6.7	-0.2
CCOC(=O)[C@]12CCCC=C1N(Cc1ccccc1)C(=O)[C@H](CC(=O)NCc1ccccc1)C2	.	.	.	.	0.3
FC(F)(F)c1cccc(Oc2nc(-c3ccccc3)nnc2C(F)(F)F)c1	-5.6	-1.1	4.7	9.6	0.9
O=C(CC1SC(=Nc2ccccc2)N(Cc2ccccn2)C1=O)Nc1ccc(Br)cc1 (stereo unspecified)	0.0	12.0*	2.0	27.7	3.6
NS(=O)(=O)c1ccc(CCNC(=O)Cc2ccc(Cl)cc2)cc1	3.5	0.7	-4.0	-4.8	-0.4
COc1cc(CCN(C(=O)c2cc3ccccc3[nH]2)C(c2ccccn2)c2nc3ccccc3[nH]2)cc(OC)c1 (stereo unspecified)	.	.	.	-1.3	-1.6
CC(C)Cn1c(O)c(/C=C2\C=NN=C2c2ccccc2)sc1=S	-5.3	29.9*	-8.0	-38.0	44.0
COc1ccc(CCNc2oc(-c3ccc(OC)c(OC)c3)nc2C#N)cc1	-3.9	15.7*	-18.4	27.9	-0.2
COc1ccc(Cl)cc1NC(=O)c1nnn(CC(=O)Nc2ccc(C)c(C)c2)c1N	2.3	14.5*	4.2	-4.5	2.8
Cc1ccc(S(=O)(=O)Nc2ccccc2C=NNC(=O)c2ccncc2)cc1	.	.	.	-3.5	1.6
O=C(COC(=O)CCC(=O)c1cccs1)Nc1ccc(S(=O)(=O)N2CCOCC2)cc1	-0.8	14.6*	0.2	-6.0	-2.9
Cc1nc(-c2ccc(F)cc2)c(CC(=O)N(C)CC(=O)Nc2ccc(Cl)c(C(F)(F)F)c2)s1	.	12.1*	.	32.6	5.1

Source: PubChem
